# Hit rate of the full screen: of about 200,000 compounds, about 18,000 (9%) were called active. Only a selection was taken, and actives are over-represented in it overall. Unmarked numbers belong to inactive results. Cut-off read from the data, not from the text of the source: active = inhibition above about 50%; inactive = the rest.
# Experiment: Leishmania major promastigote growth inhibition, primary screen (AID 1063);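 note: promastigotes grown with compound for 44 hours at 28 °C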
# Conditions: Leishmania major promastigotes, resazurin fluorescence viability; at 10 µM; active compounds read high
row,SMILES,inhibition
1,CCOC(=O)COc1ccc([N+](=O)[O-])cc1,62.2% (active)
2,O=C(Cn1nnc2ccccc2c1=O)NCc1ccc(Cl)cc1,-4.83%
3,COc1cccc(CNC(=O)CCC2CCCN(C(=O)c3cc(C)[nH]n3)C2)c1 (stereo not drawn),-7.13%
4,O=C(Nn1cnnc1)c1ccc([N+](=O)[O-])cc1,-11.1%
5,O=C(COC(=O)c1cc2c(s1)CCCC2)NCc1ccccc1Cl,-8.28%
6,Cc1ccc(S(=O)(=O)N2CCN(S(=O)(=O)N3CCOCC3)CC2)cc1,-6.92%
7,Cn1c(=N)n(CC(O)c2cccs2)c2ccccc21 (stereo not drawn),1.42%
8,O=C(C(c1ccccc1)c1ccccc1)N1CCN(CC(O)COc2ccccc2)CC1 (stereo not drawn),9.16%
9,CCN(CC)c1ccc2oc(=O)c(C)nc2c1,96.6% (active)
10,COc1ccccc1NC(=O)c1c(Br)cnn1C,-1.37%
11,CSc1sc(C)cc1C1C(C#N)=C(N)N(c2cccnc2)C2=C1C(=O)CCC2 (stereo not drawn),7.04%
12,CC/C(=N\NC(=S)NC(C)C)c1ccc(OC(F)F)cc1,16.9%
13,C=CCNCCCCOc1ccccc1,34.8%
14,CCOn1c(=O)c(=O)n(O)c2ccccc21,-2.81%
15,COc1ccc(C(=O)ON=C2c3ccccc3-c3ccccc32)cc1OC,-6.29%
16,CCC(=O)NCCc1nc2ccccc2n1CC,-0.68%
17,CC1CCN(C(=S)c2cccc(O)c2)CC1,0.69%
18,Cc1ccc(-c2cn3cc([N+](=O)[O-])ccc3n2)cc1,6.77%
19,C/C(=N\OC(=O)c1ccccc1)c1c(C)nc2cc(C)ccn12,5.76%
20,Cc1ccc(C2CC(c3cccc(C)c3)n3nc(N)nc3N2)cc1 (stereo not drawn),67.6% (active)
21,COc1ccc(/C=N/NC(=O)Cn2cc(C(F)(F)F)ccc2=O)cc1,4.79%
22,COC(=O)C1=C(C)N(c2ccc(Br)cc2)C(=O)/C1=C\c1ccco1,24.7%
23,O=C(NC(Nc1nc2ccc([N+](=O)[O-])cc2s1)(C(F)(F)F)C(F)(F)F)c1ccccc1,100% (active)
24,CCN1CCCC1CNc1ncnc2c1[nH]c1ccc(F)cc12 (stereo not drawn),78.6% (active)
25,S=C(NCc1ccco1)Nc1ccc2c(c1)OCCO2,-4.58%
26,OCC1(CCOc2ccccc2)CCN(Cc2cn[nH]c2-c2ccccc2)CC1,-2.84%
27,CCCCn1nc(C(=O)Nc2ccc(S(=O)(=O)Nc3ncccn3)cc2)c2ccccc2c1=O,-10.7%
28,Cc1cccc2cc(CN(Cc3ccc4c(c3)OCO4)Cc3nnnn3C3CCCC3)c(=O)[nH]c12,71.8% (active)
